# A number with no mark means an inactive call. Where a call stands in place of a potency, no number is given. For some assays here: Potency and affinity values are given separately. Calls of active or inactive are those of the source. Unless noted, no rule for the calls is given here.
# Experiments:
# [1] = antimalarial activity against Dd2 strain (AID 2302;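 active = growth inhibition above 50% at the single 2 µM test dose, taken to imply half-maximal potency below 2 µM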); conditions: P. falciparum Dd2 in RBCs, LDH growth readout, 72 h; at 2 µM; hits give high values
# [2] = human hepatoma cell viability loss – ATP luminescence, cytotoxicity control for P. falciparum antimalarial project, primary screen (AID 2303;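 active = inhibition above 50%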); conditions: HepG2 viability, 24-48 h, at 10 µM, hits give high values
# [3] = molecular target: L-lactate dehydrogenase (Plasmodium falciparum (isolate CDC / Honduras)) (UniProt Q27743); test: PfLDH activity inhibition – cell lysate, 3D7 strain, counter-screen for P. falciparum growth inhibition project (AID 2304); conditions: P. falciparum 3D7 crude extract, LDH APAD/NBT absorbance; at 2 µM; hits give high values
# L-lactate dehydrogenase (Plasmodium falciparum (isolate CDC / Honduras)), sequence (Q27743 whole entry, looked up): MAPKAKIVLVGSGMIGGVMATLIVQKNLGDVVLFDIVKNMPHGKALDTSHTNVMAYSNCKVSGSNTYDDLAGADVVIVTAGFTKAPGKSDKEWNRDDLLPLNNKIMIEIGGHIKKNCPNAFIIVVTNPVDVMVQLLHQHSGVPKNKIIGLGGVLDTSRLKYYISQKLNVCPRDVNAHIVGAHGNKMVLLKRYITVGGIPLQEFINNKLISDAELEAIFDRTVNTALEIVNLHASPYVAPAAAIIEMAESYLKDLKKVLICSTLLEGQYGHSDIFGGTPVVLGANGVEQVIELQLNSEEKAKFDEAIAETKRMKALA
# [4] = inhibition of 3D7 malaria parasite growth – strain 3D7 (AID 2306); conditions: P. falciparum 3D7 erythrocytic growth, LDH absorbance, 72 h; at 2 µM; hits give high values
# [5] = molecular target: Calcium-dependent protein kinase 1 (Plasmodium falciparum (isolate 3D7)) (UniProt P62344); test: PfCDPK1 kinase inhibitors, biochemical, TCAMS library (AID 1159585; cut-off not given, nearly all actives have IC50 up to about 0.98 µM;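 also: inhibitors leave more ATP so luminescence rises with inhibition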); conditions: recombinant PfCDPK1, Kinase-Glo ATP depletion luminescence
# Calcium-dependent protein kinase 1 (Plasmodium falciparum (isolate 3D7)), sequence (P62344 whole entry, looked up): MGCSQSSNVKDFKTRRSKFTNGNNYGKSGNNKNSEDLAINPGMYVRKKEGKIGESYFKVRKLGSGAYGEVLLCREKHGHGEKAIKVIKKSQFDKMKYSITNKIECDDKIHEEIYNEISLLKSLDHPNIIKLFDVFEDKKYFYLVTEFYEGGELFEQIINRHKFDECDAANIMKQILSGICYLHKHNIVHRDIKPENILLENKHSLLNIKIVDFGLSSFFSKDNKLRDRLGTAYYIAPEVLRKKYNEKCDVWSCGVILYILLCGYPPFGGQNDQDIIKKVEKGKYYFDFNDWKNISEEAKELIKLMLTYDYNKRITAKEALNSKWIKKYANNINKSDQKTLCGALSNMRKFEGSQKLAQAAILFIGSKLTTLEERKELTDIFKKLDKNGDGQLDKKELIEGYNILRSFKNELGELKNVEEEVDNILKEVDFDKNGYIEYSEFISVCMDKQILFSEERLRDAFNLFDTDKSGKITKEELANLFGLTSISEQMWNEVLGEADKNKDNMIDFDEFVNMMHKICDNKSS
# [6] = molecular target: Plasmodium falciparum protein kinase 6 (PK6, PF3D7_1337100) (UniProt Q8IDW1); test: PfPK6 kinase inhibitors, biochemical, TCAMS library (AID 1159586); conditions: recombinant PfPK6, Kinase-Glo ATP depletion luminescence
# Plasmodium falciparum protein kinase 6 (PK6, PF3D7_1337100), sequence (Q8IDW1 1-305): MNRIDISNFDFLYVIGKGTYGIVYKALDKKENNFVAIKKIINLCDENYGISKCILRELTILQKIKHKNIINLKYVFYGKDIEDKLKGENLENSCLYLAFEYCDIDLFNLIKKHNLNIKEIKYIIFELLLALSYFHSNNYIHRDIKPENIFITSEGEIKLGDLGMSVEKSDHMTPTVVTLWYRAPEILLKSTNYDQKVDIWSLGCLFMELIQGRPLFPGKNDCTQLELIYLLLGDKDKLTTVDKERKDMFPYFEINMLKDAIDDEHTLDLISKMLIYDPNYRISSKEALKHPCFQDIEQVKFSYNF
# [7] = molecular target: Protein kinase 7 (PK7), Plasmodium falciparum 3D7 (PF3D7_0213400) (UniProt Q7YTF7); test: inhibition of Plasmodium PK7 catalytic activity – biochemical, TCAMS antimalarial set, Kinase-Glo luminescence (AID 1159587); conditions: recombinant PfPK7, Kinase-Glo ATP depletion luminescence
# Protein kinase 7 (PK7), Plasmodium falciparum 3D7 (PF3D7_0213400), sequence (Q7YTF7 1-343): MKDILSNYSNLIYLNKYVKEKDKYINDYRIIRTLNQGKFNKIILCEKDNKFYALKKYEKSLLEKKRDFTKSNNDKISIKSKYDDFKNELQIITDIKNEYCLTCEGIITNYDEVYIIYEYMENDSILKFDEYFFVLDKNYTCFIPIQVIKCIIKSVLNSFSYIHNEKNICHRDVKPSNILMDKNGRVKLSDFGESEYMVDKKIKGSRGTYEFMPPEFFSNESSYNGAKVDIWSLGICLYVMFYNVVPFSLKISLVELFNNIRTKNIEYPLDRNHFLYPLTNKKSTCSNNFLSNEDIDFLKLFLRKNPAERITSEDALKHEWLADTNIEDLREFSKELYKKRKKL
# [8] = molecular target: Calcium-dependent protein kinase 4 (Plasmodium falciparum (isolate 3D7)) (UniProt Q8IBS5); test: PfCDPK4 kinase inhibitors, biochemical, TCAMS library (AID 1159588; cut-off not given, nearly all actives have IC50 up to about 0.91 µM); conditions: recombinant PfCDPK4, Kinase-Glo ATP depletion luminescence
# Calcium-dependent protein kinase 4 (Plasmodium falciparum (isolate 3D7)), sequence (Q8IBS5 whole entry, looked up): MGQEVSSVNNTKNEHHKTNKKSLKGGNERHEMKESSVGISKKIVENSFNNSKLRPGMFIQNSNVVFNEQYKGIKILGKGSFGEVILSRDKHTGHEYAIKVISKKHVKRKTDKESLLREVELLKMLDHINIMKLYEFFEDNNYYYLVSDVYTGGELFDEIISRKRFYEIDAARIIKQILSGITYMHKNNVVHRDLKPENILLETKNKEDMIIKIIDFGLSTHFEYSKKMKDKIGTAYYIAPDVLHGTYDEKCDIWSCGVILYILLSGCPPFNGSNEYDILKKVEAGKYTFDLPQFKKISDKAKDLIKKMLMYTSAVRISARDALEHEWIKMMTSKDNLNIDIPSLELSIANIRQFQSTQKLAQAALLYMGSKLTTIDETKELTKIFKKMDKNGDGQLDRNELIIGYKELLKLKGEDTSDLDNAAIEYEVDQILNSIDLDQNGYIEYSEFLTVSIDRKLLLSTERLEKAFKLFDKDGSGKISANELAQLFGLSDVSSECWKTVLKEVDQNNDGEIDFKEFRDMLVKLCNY
SMILES,growth inhibition [1],inhibition [2],inhibition [3],growth inhibition [4],outcome [5],outcome [6],outcome [7],outcome [8]
COc1cccc2cc(C(=O)N[C@@H](CC(C)C)C(=O)N[C@H](/C=N/NC(=O)OC(C)(C)C)CC(=O)OC(C)(C)C)oc12,57% (active),4%,0%,85% (active),inactive,inactive,inactive,inactive
COc1cc(C(=O)NC2CCc3ccccc32)cc(Cl)c1OC (stereo not given),60% (active),12%,-4%,85% (active),inactive,inactive,inactive,inactive
CCc1ccccc1-c1csc(C(=O)NCC2CCN(Cc3ccc(C(C)(C)C)cc3)C2)c1 (stereo not given),15%,25%,-2%,90% (active),inactive,inactive,inactive,inactive
CCCCC(=O)Nc1nc2ccc([N+](=O)[O-])cc2s1,69% (active),9%,-5%,91% (active),inactive,inactive,inactive,inactive
COc1ccc(NC(=O)C=Cc2ccc(Oc3ccccc3Cl)c([N+](=O)[O-])c2)cc1OCCN(C(C)C)C(C)C,97% (active),31%,2%,99% (active),inactive,inactive,inactive,inactive
OC1CCC(Nc2ccc3ncc(-c4ccc5ccccc5c4)n3n2)CC1 (stereo not given),94% (active),52% (active),3%,95% (active),inactive,inactive,inactive,inactive
COc1ccc(-c2nc3c(N)nc(N)nc3nc2-c2ccccc2Cl)cc1 (tested in a mixture with another compound),-1%,45%,-2%,93% (active),inactive,inactive,inactive,inactive
COc1ccc(CN(C)CCCc2ccc(NC(=O)c3cccc4c(=O)c5cccc(F)c5[nH]c34)cc2)cc1OC,94% (active),100% (active),0%,100% (active),inactive,inactive,inactive,inactive
C=C1C[C@@H](n2cnc3c(NC(=O)c4ccccc4)ncnc32)[C@@H](F)[C@@H]1OC(c1ccccc1)(c1ccccc1)c1ccccc1,97% (active),16%,-5%,98% (active),inactive,inactive,inactive,inactive
COc1cccc2sc(Nc3nc(-c4ccccn4)cs3)nc12,76% (active),41%,4%,94% (active),inactive,inactive,inactive,inactive
CC(C)(C)c1ccc(CN2CCC(CNC(=O)c3cc(-c4ccccc4F)cs3)C2)cc1 (stereo not given),98% (active),46%,4%,100% (active),inactive,inactive,inactive,inactive
Cc1ccc(C(=O)NC2CC2)cc1-c1ccc2c(cnn2S(=O)(=O)c2ccc(F)cc2)c1,69% (active),7%,-2%,93% (active),inactive,inactive,inactive,inactive
CC(=O)c1cccc(NC(=O)NC2CCN(c3ccnc(Nc4ccc(F)cc4)n3)C2)c1 (stereo not given),94% (active),10%,-2%,99% (active),inactive,inactive,inactive,inactive
O=C(c1ccc(-c2cccc(-c3nc4ccc(F)cc4[nH]3)c2)cc1)N1CCCCC1CN1CCC(O)C1 (stereo not given),-4%,11%,-1%,91% (active),inactive,inactive,inactive,inactive
Cc1c(C)n(Cc2ccccc2)c2ncnc(OC3CCN(CC(=O)NCC4CC4)CC3)c12,79% (active),17%,-3%,92% (active),inactive,inactive,inactive,inactive
COc1cc(Cc2cnc(N)nc2N)ccc1OCc1cccc(Oc2ccccc2)c1,21%,18%,0%,84% (active),inactive,inactive,inactive,inactive
c1ccc(CN2CCC(NCc3ccc(-c4cncc5ccccc45)cc3)CC2)cc1,19%,21%,-3%,98% (active),inactive,inactive,inactive,inactive
O=C(NC1CCCCC1)N(Cc1cccc(-c2ccc(CNCc3ccc4c(c3)OCO4)cc2)c1)C1CCN(Cc2ccccc2)CC1,59% (active),13%,-9%,92% (active),inactive,inactive,inactive,inactive
COc1ccccc1CN1CCC(CNC(=O)c2cc(-c3ccc(N(C)C)cc3)cs2)C1 (stereo not given),16%,17%,-5%,82% (active),inactive,inactive,inactive,inactive
CC(C)NCc1cccc(-c2ccc(NC(=O)c3ccc(C#N)cc3)cc2)c1,8%,15%,3%,99% (active),inactive,inactive,inactive,inactive

SMILES,growth inhibition [1],inhibition [2],inhibition [3],growth inhibition [4],outcome [5],outcome [6],outcome [7],outcome [8]
N#CC(c1cccc(Cl)c1)c1ccc2c(C(F)(F)F)cc(C(F)(F)F)nc2n1 (stereo not given),97% (active),52% (active),4%,96% (active),inactive,inactive,inactive,inactive
COc1ccc(-c2ccc(CNC(=O)c3cccc(C#N)c3)c(F)c2)cc1CN1CCCN(C)CC1,30%,8%,-4%,99% (active),inactive,inactive,inactive,inactive
COc1ccc2nc(Nc3nc4ccncc4[nH]3)sc2c1,26%,8%,0%,88% (active),inactive,inactive,inactive,inactive
COCC(C)n1c(SC(C)C(=O)Nc2cc([N+](=O)[O-])ccc2Cl)nc2ccccc2c1=O (stereo not given),94% (active),-8%,2%,95% (active),inactive,inactive,inactive,inactive
Cc1noc(C)c1-c1ccc2c(Nc3nccc4ccccc34)c(C(N)=O)cnc2c1,99% (active),100% (active),1%,100% (active),inactive,inactive,inactive,inactive
Cc1ccc(C2(CN3CCC(NC(=O)c4[nH]ncc4Cl)CC3)CCCCC2)cc1,96% (active),-11%,-3%,97% (active),inactive,inactive,inactive,inactive
O=C(Nc1cccc(-c2ccc(-c3nc4ccc(F)cc4[nH]3)cc2)c1)Nc1ccc(F)c(F)c1F,98% (active),53% (active),3%,98% (active),inactive,inactive,inactive,inactive
O=C(NCc1cccc(F)c1)Nc1ccc(-c2ccc(-c3nc4ccc(C(F)(F)F)cc4[nH]3)cc2)cc1,24%,46%,0%,100% (active),inactive,inactive,inactive,inactive
Cc1ccc(C(=O)Nc2ccc(OC3CCN(CCC(C)C)C3)c(Cl)c2)cc1 (stereo not given),38%,63% (active),0%,83% (active),inactive,inactive,inactive,inactive
Cc1oc(-c2cccc(Oc3ccccc3)c2)nc1CN(Cc1cnn(C)c1)C(C)C,61% (active),22%,2%,89% (active),inactive,inactive,inactive,inactive
O=C(Nc1ccc2c(c1)CCC2)c1ccc(N2CCN(c3ccncc3)CC2)cn1,58% (active),56% (active),2%,99% (active),inactive,inactive,inactive,inactive
O=C(Nc1ccc(-c2nc3ccccc3[nH]2)cc1)c1ccc([N+](=O)[O-])s1,77% (active),83% (active),-6%,101% (active),inactive,inactive,inactive,inactive
Cc1cc(-c2ccnc(Nc3cccc(C#N)c3)n2)cc(C)c1O,54% (active),50% (active),5%,88% (active),inactive,inactive,inactive,inactive
CN1CCC(Oc2cc(CN3CC[C@H](NC(=O)c4ccc(Cl)c(Cl)c4)C3)ccc2I)C1 (stereo not given in full),24%,68% (active),1%,97% (active),inactive,inactive,inactive,inactive
O=C(NCCCCN1CCC(c2ccc(-c3ccco3)cc2)CC1)c1ccc(NC(=O)c2ccc(Cl)cc2)cc1,97% (active),26%,6%,100% (active),inactive,inactive,inactive,inactive
O=C(NCCCN1CCCC1=O)c1cnc(N2CCC(Oc3ccccc3)CC2)c(Cl)c1,93% (active),7%,-2%,97% (active),inactive,inactive,inactive,inactive
Oc1cccc2c1CC(NCc1ccccc1)CC2 (stereo not given),24%,4%,6%,90% (active),inactive,inactive,inactive,inactive
CN1CCc2cc(Br)c(O)cc2C1Cc1ccccc1Cl (stereo not given),88% (active),2%,-2%,98% (active),inactive,inactive,inactive,inactive
COc1ccc(NC(=O)Nc2ccc(-c3cccc(-c4nc5ccccc5[nH]4)c3)cc2)cc1,41%,44%,3%,99% (active),inactive,inactive,inactive,inactive
COc1ccc(NC(=O)/C=C/c2ccccc2Cl)cc1OCCN1CCN(c2ccncc2)CC1,52% (active),7%,-2%,101% (active),inactive,inactive,inactive,inactive
